About 2,000 (36%) of roughly 5,500 compounds were called active. Roughly 18% stayed inconclusive and do not appear here. Rule as the data show it: active = normalized growth mostly below about 0.91 (no sharp cut-off); inconclusive = no clear call, values can overlap the other calls; inactive = mostly above about 0.92. The list shows a part of the results.
Test: chemical genetic growth profiling, strain panel (AID 1159580);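 also: tested at 20 µM; growth read once vehicle control cultures reached saturation at 30 °C; 1 = growth at the plate median or of vehicle wells; lower values mean less growth of the strain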
Details: S. cerevisiae deletion strains, growth OD
[1] = locus YAR019C, strain CDC15, hits give low values
[2] = locus YBL105C, strain PKC1, hits give low values
[3] = locus YBR135W, strain CKS1, hits give low values
[4] = locus YBR136W, strain MEC1, hits give low values
[5] = locus YBR160W, strain CDC28, hits give low values
[6] = locus YDL017W, strain CDC7, hits give low values
[7] = locus YDL028C, strain MPS1, hits give low values
[8] = locus YDL101C, strain DUN1, hits give low values
[9] = locus YDL108W, strain KIN28, hits give low values
[10] = locus YDL132W, strain cdc53, hits give low values
[11] = locus YDL214C, strain PRR2, hits give low values
[12] = locus YDR052C, strain DBF4, hits give low values
[13] = locus YDR054C, strain cdc34, hits give low values
[14] = locus YDR226W, strain ADK1, hits give low values
[15] = locus YDR477W, strain SNF1, hits give low values
[16] = locus YER123W, strain YCK3, hits give low values
[17] = locus YER133W, strain GLC7, hits give low values
[18] = locus YFL009W, strain cdc4, hits give low values
[19] = locus YFL029C, strain CAK1, hits give low values
[20] = locus YFR003C, strain YPI1, hits give low values
[21] = locus YFR019W, strain FAB1, hits give low values
[22] = locus YFR028C, strain CDC14, hits give low values
[23] = locus YGR040W, strain KSS1, hits give low values
[24] = locus YGR052W, strain FMP48, hits give low values
[25] = locus YGR092W, strain DBF2, hits give low values
[26] = locus YHR030C, strain SLT2, hits give low values
[27] = locus YHR079C, strain IRE1, hits give low values
[28] = locus YHR082C, strain KSP1, hits give low values
[29] = locus YHR205W, strain SCH9, hits give low values
[30] = locus YIL147C, strain SLN1, hits give low values
[31] = locus YJL095W, strain BCK1, hits give low values
[32] = locus YJL128C, strain PBS2, hits give low values
[33] = locus YJL157C, strain FAR1, hits give low values
[34] = locus YJR016C, strain ILV3, hits give low values
[35] = locus YJR066W, strain TOR1 (second series), hits give low values
[36] = locus YJR066W, strain TOR1, hits give low values
[37] = locus YKL048C, strain ELM1, hits give low values
[38] = locus YKL067W, strain YNK1, hits give low values
[39] = locus YKL101W, strain HSL1, hits give low values
[40] = locus YKL193C, strain SDS22, hits give low values
[41] = locus YKL203C, strain TOR2, hits give low values
[42] = locus YLR113W, strain HOG1, hits give low values
[43] = locus YLR133W, strain CKI1, hits give low values
[44] = locus YLR403W, strain SFP1, hits give low values
[45] = locus YML070W, strain DAK1, hits give low values
[46] = locus YMR001C, strain CDC5, hits give low values
[47] = locus YMR205C, strain PFK2 (second series), hits give low values
[48] = locus YMR277W, strain FCP1, hits give low values
[49] = locus YNL006W, strain LST8, hits give low values
[50] = locus YNL020C, strain ARK1, hits give low values
[51] = locus YNL161W, strain CBK1, hits give low values
[52] = locus YNL183C, strain NPR1, hits give low values
[53] = locus YNL207W, strain RIO2, hits give low values
[54] = locus YNL222W, strain SSU72, hits give low values
[55] = locus YNL307C, strain MCK1 (second series), hits give low values
[56] = locus YOL078W, strain AVO1, hits give low values
[57] = locus YOL136C, strain PFK27, hits give low values
[58] = locus YOR061W, strain CKA2, hits give low values
[59] = locus YOR119C, strain RIO1, hits give low values
[60] = locus YOR231W, strain MKK1, hits give low values
[61] = locus YOR329C, strain SCD5, hits give low values
[62] = locus YPL031C, strain PHO85, hits give low values
[63] = locus YPL153C, strain RAD53, hits give low values
[64] = locus YPL204W, strain HRR25, hits give low values
[65] = locus YPL209C, strain IPL1, hits give low values
[66] = locus YPL256C, strain CLN2, hits give low values
[67] = locus YPR025C, strain CCL1, hits give low values
[68] = locus YPR106W, strain ISR1, hits give low values
[69] = locus YPR111W, strain DBF20, hits give low values
[70] = strain NNK1, hits give low values
[71] = strain TSCII, hits give low values

Measured: normalized growth

Cc1ccc(NC(=O)c2ccccc2N=Cc2cc(Cl)cc(Cl)c2O)c(N=Cc2cc(Cl)cc(Cl)c2O)c1
active: [11] 0.459 | [15] 0.284 | [16] 0.252 | [17] 0.365 | [21] 0.598 | [23] 0.377 | [24] 0.363 | [25] 0.123 | [26] 0.213 | [27] 0.201 | [28] 0.293 | [29] 0.166 | [31] 0.218 | [33] 0.272 | [35] 0.51 | [36] 0.237 | [37] 0.422 | [38] 0.359 | [39] 0.387 | [41] 0.37 | [42] 0.247 | [43] 0.28 | [44] 0.131 | [45] 0.32 | [47] 0.348 | [50] 0.198 | [52] 0.254 | [55] 0.188 | [57] 0.25 | [58] 0.197 | [59] 0.39 | [60] 0.255 | [62] 0.291 | [63] 0.324 | [64] 0.313 | [66] 0.294
inactive: [1] 0.926 | [2] 0.926 | [3] 0.921 | [4] 0.927 | [5] 0.934 | [6] 0.927 | [7] 0.927 | [8] 0.962 | [9] 0.925 | [10] 0.937 | [12] 0.93 | [13] 0.911 | [14] 0.925 | [18] 0.93 | [19] 0.909 | [20] 0.913 | [22] 0.933 | [30] 0.914 | [32] 0.885 | [34] 0.934 | [40] 0.924 | [46] 0.925 | [48] 0.935 | [49] 0.931 | [51] 0.906 | [53] 0.922 | [54] 0.929 | [56] 0.928 | [61] 0.913 | [65] 0.929 | [67] 0.928 | [68] 0.936 | [69] 0.916 | [70] 0.91 | [71] 0.922

CC(=O)Nc1ccc(S(=O)(=O)Nc2ccccc2Oc2ccc(Cl)cc2Cl)cc1
inactive: [1] 0.998 | [2] 0.996 | [3] 0.993 | [4] 0.993 | [5] 0.996 | [6] 0.997 | [7] 0.995 | [8] 1 | [9] 0.999 | [10] 0.995 | [11] 0.984 | [12] 0.993 | [13] 0.986 | [14] 1 | [15] 0.983 | [16] 1.02 | [17] 0.991 | [18] 0.993 | [19] 0.985 | [20] 0.999 | [21] 0.993 | [22] 0.993 | [23] 0.986 | [24] 1.09 | [25] 1 | [26] 1 | [27] 1.01 | [28] 1.04 | [29] 0.987 | [30] 0.992 | [31] 1.03 | [32] 0.965 | [33] 0.992 | [34] 0.996 | [35] 0.97 | [36] 1.01 | [37] 0.986 | [38] 0.985 | [39] 0.98 | [40] 0.994 | [41] 1.04 | [42] 0.959 | [43] 0.98 | [44] 0.995 | [45] 1.01 | [46] 0.999 | [47] 0.99 | [48] 0.995 | [49] 0.999 | [50] 0.992 | [51] 0.995 | [52] 1.01 | [53] 0.995 | [54] 0.995 | [55] 1.01 | [56] 0.995 | [57] 1 | [58] 0.98 | [59] 0.994 | [60] 0.994 | [61] 0.999 | [62] 0.995 | [63] 0.994 | [64] 0.996 | [65] 0.998 | [66] 0.929 | [67] 0.996 | [68] 0.998 | [69] 0.99 | [70] 0.994 | [71] 0.999

— PubChem BioAssay AID1159580 (chemical genetic matrix, 2015)
